Source: PubChem BioAssay (National Center for Advancing Translational Sciences (NCATS))
MARV entry inh – blocks Marburg virus binding to or entry into cells; 300,000 compounds, 1.8% hits; Marburg virus pseudotyped entry inhibition, cell reporter; AID 540276; Potency, µM (series often up to 37.8 µM), without a hit: at the top dose activity change, negative = inhibition, hits mostly inhibitors; calls by dose curve; tested in HEK293 cells; also: potency is read from the fitted curve at half-maximal effect
FMDV antiviral – blocks foot and mouth disease virus; FMDV antiviral cell-based qHTS; 410,000 compounds, 1.2% hits; Potency, µM (titrated, usually from 57.9 µM), inactives show top-dose activity change, negative = inhibition, usual class: inhibitors; calls by dose curve; tested in HEK293T cells; also: read-out not given here; potency is read from the fitted curve at half-maximal effect; nearly all actives have a fitted effect of over 45% in size
LASV entry inh – blocks Lassa virus binding to or entry into cells; Potency, µM (series often up to 37.9 µM), for the others: top-dose activity change, negative = inhibition, usual class: inhibitors; AID 540256; Lassa virus pseudotype entry inhibition, cell reporter; 300,000 compounds, 1.2% hits; calls by dose curve; tested in HEK293 cells; also: potency is read from the fitted curve at half-maximal effect; nearly all actives have a fitted effect of over 50% in size
HCMV inh – human cytomegalovirus inhibition. HFF cells, HCMV-luciferase reporter, 72 h; hits give low values. activity change, negative = inhibition, % at 57.5 µM. 410,000 compounds, 4.5% hits; in the data active = activity change below about -60%; inconclusive = no clear call, values can overlap the other calls; inactive = above about -39%
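Cell-based, HFFs, 1000 cells/well, 16 h 37C; cpds in DMSO + HCMV-luc, MOI 1 PFU/cell; 72 h 37C; OneGlo luminescence after 5 min RT; norm. to buffer vs Salinomycin 10uM.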
Active calls of the source: *; ? = inconclusive; nt = not tested or not shown; + = active, no number; ! = a repeat was not active; [ ] = remark or other dose. Rows were chosen to be rich in hits. Some 6.2% of all compounds tested hit in one or more screens of this group. % is scaled to controls: 0 for no effect and ±100 for the full control effect.

SMILES	MARV entry inh	FMDV antiviral	LASV entry inh	HCMV inh
Cc1ccc(S(=O)(=O)N2Cc3ccccc3CC2C(=O)Nc2cc(C)on2)cc1 (centres undefined)	0%	28%	5%	-11
CCOc1ccc(C(=O)OCC(=O)N2CCCC2)cc1	?	75%	?	-10
O=C(N/N=C\c1c(O)ccc2ccccc12)c1ccc(Cn2cccn2)o1	5.8µM*	?	13µM*	-99*
O=S(=O)(NC1CCCCC1N1CCN(c2ccc(F)cc2)CC1)c1ccccc1 (centres undefined)	nt	?	nt	+
COc1ccc(-c2ccc3sc4ccccc4c(=O)c3c2)cn1	nt	-26%	nt	-36
CCOc1ccc(NC(=O)c2ccc(S(=O)(=O)N(C)C)cc2)cc1	nt	?	nt	-29
Cc1ccc(CNC(=O)[C@H](C)N2C(=O)N3CCc4c([nH]c5ccccc45)[C@@]3(C)C2=O)cc1	nt	?	nt	4
CCOc1cc(/C=N/NC(=O)Cc2ccc(C(F)(F)F)cc2[N+](=O)[O-])ccc1O	2%	-11%	-2%	-61*
CCC1=C/C(=C/c2sc3ccccc3[n+]2CC)CC(C)(C)C1	-33%[46.1 µM]	?	4%[46.1 µM]	-40
CC[N+]1=C(C)C(C)(C)c2cc(C)ccc21	nt	?	nt	-94*
Cc1cc(C)c2cc(C#N)c(SCC(=O)Nc3cc(C)on3)nc2c1	20%[46.1 µM]	8%	nt	-61*
O=C(N/N=C(\c1ccccc1)c1cccnc1)c1ccc(O)cc1	-9%[46.1 µM]	-10%	-22%[46.1 µM]	24
C/C(N)=C(/C#N)C(=O)CSc1nc(C2CCCCC2)n(-c2ccccc2)n1	-25%[46.1 µM]	-9%	-1%[46.1 µM]	?
COc1ccccc1CNC(=S)NC1CCCCC1	?	-5%	8.9µM*	-74*
C=CCNC(=S)N/N=C/c1ccc(N(CC)Cc2ccccc2)cc1	12µM*	?	16µM*	-12
O=C(Nc1ccccc1O)c1ccc2c(c1)C(=O)N(c1ccccc1)C2=O	-2%	-10%	-28%	-6
Cc1onc(-c2c(F)cccc2Cl)c1C(=O)N1CCN(c2ncc(Br)cn2)CC1	?	28µM*	?	-4
Cc1ccc2nc(-c3ccc(N)cc3)sc2c1	3.5µM*	8.9µM*	?	-33
C/C(CC(=O)N1CCN(C=O)CC1)=N\NC(=O)c1cc2ccccc2cc1O	?	-11%	-17%	-64*
Cc1cc(C)cc(Cn2c(C)c(C(=O)N(C)Cc3ccc(F)cc3)sc2=O)c1	nt	0%	nt	-15
CCC(CO)Oc1cc(NCc2ccccc2C(F)(F)F)c2ncn(C(C)C)c2c1 (centres undefined)	nt	-21%	nt	70
O=C(c1ccccc1O)N1N=C(C(F)(F)F)CC1(O)c1ccc([N+](=O)[O-])cc1 (centres undefined)	nt	-19%	nt	-102*
CC(C)(C)C(=O)C(Oc1ccc(Cl)cc1)n1cncn1 (centres undefined)	7%	-29%	-2%	9
Cc1ccc(C)c(Cn2c3ccccc3c3cnn(CC(=O)NCCCN4CCCCC4)c(=O)c32)c1	nt	-22%	nt	-79*
C(=C\c1ccccc1)/CSc1nnc(-c2cnccn2)n1Cc1ccco1	-24%	-18%	-13%	-24
SMILES	MARV entry inh	FMDV antiviral	LASV entry inh	HCMV inh
Cc1cccc2[nH]c3c(N4CCN(C(=O)c5ccco5)CC4)ncnc3c12	-20%	?	1%	nt
Cc1ccccc1NC(=O)c1c(C)oc2ccc(O)c(CN3CCCC3)c12	?	-20%	0%[46.1 µM]	-15
COCCNC(=O)C(c1ccc(C)o1)N(C(=O)c1snc(C(N)=O)c1N)c1ccc(C)c(C)c1 (centres undefined)	-2%	6%	2%	-65*
O=C1c2ccccc2C(=O)N1CCc1nc2ccccc2c(=O)n1Cc1ccco1	-2%	28µM*	-2%	29
CC(C)CNC(=O)CO/N=C/c1ccccc1Cl	?	22%	-6%	18
OCCN1CCN(CCCN2c3ccccc3C=Cc3ccccc32)CC1	7.9µM*	nt	?	-24
Cc1ccc(OCCNC(=O)c2cncc(Br)c2)cc1C	9%	-15%	2%	-107*
O=S(=O)(c1cccc(-c2nn3c(-c4ccncc4)nnc3s2)c1)N1CCOCC1	-6%	nt	nt	nt
COc1ccc(/C=N\NC(=O)c2c(C)nc3ccc(Br)cn23)cc1	-9%	12%	?	-69*
COc1cc(/C=C/C(=O)c2ccc(F)cc2)cc(OC)c1OC	?	25µM*	?	-112*
O=C(CSc1nnc(Cc2ccccc2)o1)NCCc1ccccc1	2%	14%	-5%	-34
Cc1ccc(NC(=O)CC2SC3=NCCN3C2=O)cc1 (centres undefined)	10%	18%	11%	-28
Cc1ccc(-n2nnnc2Sc2ccc(S(=O)(=O)NCCN(C)C)cc2[N+](=O)[O-])cc1	9.2µM*	13µM*	?	-100*
CCc1ccc(N/C(SCc2cccc(F)c2)=C(/C#N)C(=O)NCc2ccco2)cc1	21µM*	-6%	?	5
CN1[C@@H]2CC[C@H]1CC(O[C@@H](c1ccccc1)c1ccc(Cl)cc1)C2 (some centres undefined)	3.2µM*	-21%	nt	nt
CCN(C(=O)COC(=O)C(O)(c1ccccc1)c1ccccc1)c1c(N)n(Cc2ccccc2)c(=O)[nH]c1=O	-7%[46.1 µM]	-7%	-10%	-7
C=CCn1c(SCC(=O)Nc2cc(C)on2)nnc1C1COc2ccccc2O1 (centres undefined)	12%[46.1 µM]	-2%	-1%[46.1 µM]	-9
O=C(OCc1cccnc1)C1=Cc2ccccc2OC1	-24%[46.1 µM]	25%	1%	-103*
COc1ccc(-c2nnc(SCC(=O)Nc3nc4ccccc4s3)n2C)cc1	-2%	17%	-12%	80
O=C(CCN1C(=O)/C(=C/c2ccccc2F)SC1=S)Nc1cccnc1	-1%	-24%	10%	-27
CCOc1cc(/C=N/O)ccc1OCc1ccc([N+](=O)[O-])cc1	?	-6%	1%	-11
CCOc1ccc(C(=O)/C=C/c2cc(OC)c(OC)c(OC)c2)cc1	?	?	?	-88*
Clc1ccccc1C1=Nn2c(nnc2-c2ccncc2)SC1	-20%	-25%	8%	-76*
Cc1ccc(-n2nnnc2SCC(=O)NC2CC2)cc1C	nt	-8%	nt	-26
Cc1ccc(C(O)(C(=O)NNc2ccccn2)c2ccc(C)cc2)cc1	-6%[46.1 µM]	-18%	-9%	?
SMILES	MARV entry inh	FMDV antiviral	LASV entry inh	HCMV inh
CCN1CCC2(CC1)N=C(c1ccc(F)cc1)C(=S)N2	-4%[46.1 µM]	-12%	18%[46.1 µM]	10
Clc1ccc2[nH]c3c(N4CCC5(CC4)OCCO5)ncnc3c2c1	10µM*	?	10µM*	nt
Cc1cccnc1C(c1ccc(F)cc1)N(C)C(=O)C1CCN(CCCOc2ccc(F)cc2)CC1 (centres undefined)	nt	6%	nt	20
COc1ccc(NC(=O)Cn2nnc(-c3ccccc3NS(=O)(=O)c3ccccc3)n2)cc1	8.9µM*	?	?	nt
COc1ccc2cc(-c3cc(C(=O)OCC(=O)NC4CCS(=O)(=O)C4)c4ccccc4n3)ccc2c1 (centres undefined)	3.2µM*	-22%	3.5µM*	66
O=S(=O)(c1cccc(Cl)c1)N1CCCC1	27%	7%	11%	-107*
Cc1cccc(C(=O)Oc2c(Br)cc(Br)cc2/C=N/NC(=O)c2ccncc2)c1	?	-8%	3%	-71*
